Data: PubChem BioAssay
Activity calls are given as the source filed them.

Legend:
[1] = compound effects on lung adenocarcinoma cell viability – A549, calcein-AM fluorescence, 48 h, basal, profiling panel (AID 1162); conditions: higher = more signal; note: test concentration not given here
[2] = compound effects on differentiated 3T3-L1 adipocyte viability – cell-based, 3T3-L1 adipocytes, calcein-AM fluorescence, 48 h, basal, profiling panel (AID 1163); conditions: 3T3-L1 adipocytes viability, higher = more signal; note: test concentration not given here
[3] = compound effects on hepatocellular carcinoma cell viability – HepG2, calcein-AM fluorescence, 48 h, basal, profiling panel (AID 1164); conditions: higher = more signal; note: test concentration not given here
[4] = compound effects on multiple myeloma cell viability – MM1S, calcein-AM fluorescence, 48 h, basal, profiling panel (AID 1165); conditions: higher = more signal; note: test concentration not given here
[5] = calcein-AM signal in unstimulated myeloma cells – cell-based, calcein-AM fluorescence, 48 h, PK04 Diversity Set, profiling panel (AID 1166); conditions: RPMI8226 myeloma viability, higher = more signal;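 note: cells grown under basal conditions without added stimulus; test concentration not given here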
[6] = JC-1 mitochondrial signal, unstimulated HepG2 cells – cell-based, JC-1 fluorescence, 24 h, 100 nL compound, profiling panel (AID 1167); conditions: HepG2 mitochondrial potential, higher = more signal; note: test concentration not given here
[7] = JC-1 mitochondrial signal, unstimulated adipocytes – cell-based, JC-1 fluorescence, 3T3-L1 adipocytes, 24 h, 100 nL compound, profiling panel (AID 1168); conditions: JC-1 mitochondrial fluorescence, higher = more signal, called active from +8 up or from −8 down; note: test concentration not given here
[8] = JC-1 mitochondrial signal, unstimulated myeloma cells – cell-based, JC-1 fluorescence, RPMI8226, 24 h, 100 nL compound, profiling panel (AID 1169); conditions: JC-1 mitochondrial potential fluorescence, higher = more signal; note: test concentration not given here
[9] = JC-1 mitochondrial signal, unstimulated MM1S myeloma – cell-based, JC-1 fluorescence, 24 h, 100 nL compound, profiling panel (AID 1170); conditions: MM1S mitochondrial potential, higher = more signal; note: test concentration not given here
[10] = resazurin metabolic signal in A549 cells – cell-based, resazurin fluorescence, 24 h, PK04 Diversity Set, profiling panel (AID 1171); conditions: A549 viability, higher = more signal, called active from +8 up or from −8 down; note: test concentration not given here
[11] = resazurin metabolic signal in HepG2 cells – cell-based, resazurin fluorescence, 24 h, PK04 Diversity Set, profiling panel (AID 1172); conditions: HepG2 viability, higher = more signal; note: test concentration not given here
[12] = budding yeast growth changes without added modifier – OD600, strain BY4716, 24 h, basal condition, primary screen (AID 1173); conditions: S. cerevisiae BY4716 growth, OD600, 24 h; higher = more signal, called active from +8 up or from −8 down
[13] = viability profiling in MM1S myeloma cells – cell-based, resazurin fluorescence, basal, 24 h, PK04 Diversity Set, profiling panel (AID 1174); conditions: higher = more signal, called active from +8 up or from −8 down; note: test concentration not given here
[14] = molecular target: Dihydroorotate dehydrogenase (quinone), mitochondrial (Plasmodium falciparum (isolate 3D7)) (UniProt Q08210); assay: inhibition of P. falciparum DHODH – biochemical, C-terminal His tag, absorbance 600 nm, primary screen (AID 1175); conditions: PfDHODH enzyme, DCIP absorbance 600 nm; higher = more signal, called active from +8 up or from −8 down;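 note: recombinant parasite enzyme with a five histidine tag at its C terminus; test concentration not given here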
[15] = growth modulation of vineyard yeast isolate – strain RM11-1a, OD600, basal, 24 h, primary screen (AID 1177);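 note: cultures grown under basal conditions with no added stressor; test concentration not given here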; conditions: S. cerevisiae RM11-1a growth, OD600, 24 h; higher = more signal, called active from +8 up or from −8 down
[16] = growth of efflux-deficient E. coli DRC39 – strain DRC39, OD650, 24 h, E. coli filamentation inducers, primary screen (AID 1178);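 note: growth measured as culture turbidity by optical density at 650 nm; test concentration not given here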; conditions: E. coli DRC39 acrAB, higher = more signal, called active from +8 up or from −8 down
[17] = growth of efflux-deficient E. coli DRC39 – strain DRC39, OD650, 48 h, E. coli filamentation inducers, primary screen (AID 1179);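 note: screen aims at cell division blockers that make cells filament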; conditions: E. coli DRC39 delta-acrAB growth, higher = more signal, called active from +8 up or from −8 down
[18] = viability profiling in RPMI8226 myeloma cells – cell-based, resazurin fluorescence, basal, 24 h, PK04 Diversity Set, profiling panel (AID 1180); conditions: higher = more signal;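 note: RPMI8826 multiple myeloma cell line at 5000 cells per well; test concentration not given here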
[19] = molecular target: E3 ubiquitin-protein ligase XIAP (Homo sapiens) (UniProt P98170); assay: small molecules binding XIAP protein – biophysical, small-molecule microarray, fluorescence 635 nm, primary screen (AID 1181); conditions: higher = more signal;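 note: score merges 667 nm emission and signal to noise over triplicate slides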
Sequence of E3 ubiquitin-protein ligase XIAP (Homo sapiens) (P98170 whole entry, looked up): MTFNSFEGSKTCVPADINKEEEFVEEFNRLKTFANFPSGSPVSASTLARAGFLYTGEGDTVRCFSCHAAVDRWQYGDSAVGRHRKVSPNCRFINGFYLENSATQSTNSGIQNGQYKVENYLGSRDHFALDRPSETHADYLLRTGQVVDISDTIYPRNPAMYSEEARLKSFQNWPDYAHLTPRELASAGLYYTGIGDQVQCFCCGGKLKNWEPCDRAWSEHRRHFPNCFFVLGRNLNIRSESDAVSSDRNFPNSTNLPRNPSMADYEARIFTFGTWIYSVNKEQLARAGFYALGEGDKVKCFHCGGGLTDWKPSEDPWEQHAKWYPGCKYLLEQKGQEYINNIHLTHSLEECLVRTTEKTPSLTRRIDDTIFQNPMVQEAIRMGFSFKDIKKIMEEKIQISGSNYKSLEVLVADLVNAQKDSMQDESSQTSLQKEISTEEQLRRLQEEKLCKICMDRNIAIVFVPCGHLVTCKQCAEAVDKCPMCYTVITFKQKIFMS

Sequence of Dihydroorotate dehydrogenase (quinone), mitochondrial (Plasmodium falciparum (isolate 3D7)) (Q08210 whole entry, looked up): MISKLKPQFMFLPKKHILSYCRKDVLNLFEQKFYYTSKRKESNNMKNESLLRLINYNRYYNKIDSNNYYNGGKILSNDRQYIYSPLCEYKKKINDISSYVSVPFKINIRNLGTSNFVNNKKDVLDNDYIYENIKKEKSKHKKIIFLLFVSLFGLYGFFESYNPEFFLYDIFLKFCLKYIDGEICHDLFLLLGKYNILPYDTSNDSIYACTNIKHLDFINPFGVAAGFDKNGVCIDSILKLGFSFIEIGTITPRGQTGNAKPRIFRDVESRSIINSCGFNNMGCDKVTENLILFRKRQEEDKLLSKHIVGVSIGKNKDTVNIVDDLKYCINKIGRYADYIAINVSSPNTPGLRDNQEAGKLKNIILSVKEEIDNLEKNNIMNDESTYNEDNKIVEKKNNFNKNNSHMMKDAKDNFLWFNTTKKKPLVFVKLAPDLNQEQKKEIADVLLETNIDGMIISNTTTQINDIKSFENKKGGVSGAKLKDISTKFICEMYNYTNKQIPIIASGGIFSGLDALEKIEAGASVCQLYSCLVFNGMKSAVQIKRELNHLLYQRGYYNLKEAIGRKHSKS

SMILES	z-score [1]	z-score [2]	z-score [3]	z-score [4]	z-score [5]	z-score [6]	z-score [7]	z-score [8]	z-score [9]	z-score [10]	z-score [11]	z-score [12]	z-score [13]	composite z-score [14]	z-score [15]	z-score [16]	z-score [17]	z-score [18]	composite z-score [19]
C=CCNC(=O)[C@H]1[C@@H]2C(=O)O[C@@H](c3ccccc3)[C@@H](c3ccccc3)N2[C@@H](c2ccccc2OCCO)[C@]12C(=O)N(C(=O)OCCOC)c1ccc(C#CCNC(N)=O)cc12	0.883	1.68	-0.127	-1.13	-0.66	0.208	1.39 (inactive)	-0.711	-0.616	1.13 (inactive)	0.834	0.338 (inactive)	1.71 (inactive)	-1.11 (inactive)	1.04 (inactive)	0.845 (inactive)	1.06 (inactive)	1.72	-0.23
O=C1O[C@@H](c2ccccc2)[C@@H](c2ccccc2)N2[C@@H](c3ccccc3OCCO)[C@]3(C(=O)Nc4ccc(C#CC5=CCCCC5)cc43)[C@@H](C(=O)O)[C@H]12	-1	1.61	-0.992	-3.39	-4.65	-3.81	4.74 (inactive)	-1.07	-0.999	0.289 (inactive)	0.172	-0.5 (inactive)	-2.81 (inactive)	-4.84 (inactive)	3.46 (inactive)	0.175 (inactive)	0.45 (inactive)	-5.59	0.105
CCCCCCc1nc(C2CC2)c(C)c2c1[Si](C(C)C)(C(C)C)OC2	0.632	2.88	-0.693	-0.155	-0.499	0.366	1.56 (inactive)	0.296	0.419	-0.207 (inactive)	0.252	-0.875 (inactive)	1.47 (inactive)	-3.54 (inactive)	-2.89 (inactive)	1.6 (inactive)	0.878 (inactive)	0.232	0.109
Cc1ccc(N2C(=O)c3ccccc3[C@@H](C(=O)NCc3ccccc3)[C@@H]2c2ccc(CO)cc2)nc1	1.08	1.14	-0.296	0.2	1.18	0.532	1.07 (inactive)	0.0567	0.202	0.737 (inactive)	0.138	0.0819 (inactive)	1.36 (inactive)	0.787 (inactive)	1.11 (inactive)	-0.0753 (inactive)	-0.0787 (inactive)	1.06	0.02
C=CCN1C(=O)[C@]2(O[C@H](CCn3cc(CCO)nn3)[C@@H]([Si](C)(C)c3ccc(OC)cc3)[C@@H]2C)c2cc(NC(=O)c3ccc(OC)cc3)ccc21	-0.423	0.727	-0.792	-2.7	-4.31	3.04	1.61 (inactive)	-1.09	0.122	-2.65 (inactive)	-1.89	-2.6 (inactive)	-4.32 (inactive)	1.31 (inactive)	1.23 (inactive)	1.8 (inactive)	0.797 (inactive)	-4.33	-0.104
CO[C@H]1O[C@H](CO)[C@@H](OC(=O)CCc2ccccc2)[C@@H]2OC(=O)[C@H](Cc3cccc(Br)c3)C/C=C/C[C@@H](Cc3cccc(Br)c3)C(=O)O[C@@H]12	1.28	1.22	2.26	1.15	1.6	1.01	1.6 (inactive)	-0.359	1.18	0.844 (inactive)	1.13	-3.87 (inactive)	1.5 (inactive)	-0.578 (inactive)	-4.01 (inactive)	1.41 (inactive)	1.14 (inactive)	1.45	0.0356
CO[C@@H]1COC(=O)[C@H](C)NC(=O)CC=C[C@@H](C)[C@H](OC)COC(=O)[C@H](C)NC(=O)CC=C[C@H]1C	1.2	-0.0006	1.01	0.419	0.973	0.51	1.44 (inactive)	-1.04	1.95	0.787 (inactive)	0.542	-0.786 (inactive)	0.102 (inactive)	0.32 (inactive)	-0.161 (inactive)	0.884 (inactive)	0.552 (inactive)	-0.171	-0.142
CCOC(=O)C[C@H]1[C@H](OC(=O)Cc2ccc3c(c2)OCO3)[C@@H](NC(=O)CC(C)C)c2cc(OCCCO)ccc2N1C(=O)c1ccccc1	2.34	-0.148	0.978	0.532	2.13	1.78	1.58 (inactive)	-0.0658	0.751	1.16 (inactive)	1.05	-1.05 (inactive)	0.548 (inactive)	0.679 (inactive)	-0.606 (inactive)	2.13 (inactive)	1.65 (inactive)	0.458	0.0015
CO[C@H]1COC(=O)[C@H](C)NC(=O)CC=C[C@@H](C)[C@H](NS(=O)(=O)c2ccc(C)cc2)COC(=O)CC=C[C@@H]1C	-0.199	1.76	-0.261	0.436	0.769	0.645	-0.236 (inactive)	-0.081	0.753	0.317 (inactive)	0.072	-1.57 (inactive)	1.19 (inactive)	-0.253 (inactive)	-0.724 (inactive)	0.127 (inactive)	-0.244 (inactive)	0.945	0.023
